# In PubChem BioAssay (NCI):
# Compounds without any hit were thinned out: in the full panel of roughly 83,000, 20% have a hit.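 Treatment: one concentration, 48 hours, 96-well format. Scoring: percent growth, with anything below 10 considered active.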 Values without a mark were called inactive. Activity calls are given as the source filed them.
# What was measured:
# Test in all cases: NCI-60 one-dose screen, 48 h (100 = growth as untreated, 0 = no growth, -100 = all killed)
# Settings in all cases: 10 µM unless noted
# SR leukemia = system: SR leukemia
# RPMI-8226 leukemia = system: RPMI-8226 leukemia
# OVCAR-8 ovarian = system: OVCAR-8 ovarian
# OVCAR-5 ovarian = system: OVCAR-5 ovarian
# OVCAR-4 ovarian = system: OVCAR-4 ovarian
# SK-OV-3 ovarian = system: SK-OV-3 ovarian
# IGROV1 ovarian = system: IGROV1 ovarian
# OVCAR-3 ovarian = system: OVCAR-3 ovarian
# HS 578T breast = system: HS 578T breast
# NCI/ADR-RES ovarian = system: NCI/ADR-RES ovarian
SMILES,growth (SR leukemia),growth (RPMI-8226 leukemia),growth (OVCAR-8 ovarian),growth (OVCAR-5 ovarian),growth (OVCAR-4 ovarian),growth (SK-OV-3 ovarian),growth (IGROV1 ovarian),growth (OVCAR-3 ovarian),growth (HS 578T breast),growth (NCI/ADR-RES ovarian)
OCC12CCCC(CO)(COC1)C2O (stereo not given),116%,103%,109%,106%,104%,102%,116%,117%,115%,97.3%
CC1=NN(c2ccc(S(=O)(=O)O)cc2Cl)C(=O)C1,113%,104%,99.9%,94.3%,102%,105%,105%,158%,131%,98.9%
COC(=O)CNc1nc(N(C)O)nc(N(C)O)n1,34.3%,36.4%,34.3%,87.7%,29.3%,50.8%,48%,-6.47% (active),77.8%,21.3%
O=C(CI)Nc1ccc(O)c2ccccc12,-1.5% (active),-18.8% (active),-22.9% (active),18.5%,26.6%,77.5%,-15.5% (active),-29.5% (active),33.2%,-15.1% (active)
Fc1ccc(Nc2nnc(-c3ccc(Cl)cc3)o2)cc1,90.8%,99.8%,86.7%,98.3%,94.7%,77.4%,90.2%,110%,107%,99%
CCN1CCN(C(=O)[C@@]2(C)CC[C@]3(C)CC[C@]4(C)C(=CC(=O)[C@@H]5[C@@]6(C)CC[C@H](OCCC#N)C(C)(C)[C@@H]6CC[C@]54C)[C@@H]3C2)CC1,4.19% (active),63.2%,90.5%,92.3%,94.7%,99.2%,95.5%,100%,83.3%,93.3%
COc1ccc(C2NC(=O)Nc3ccccc32)c(OC)c1 (stereo not given),91.7%,108%,101%,112%,105%,95.3%,98.2%,112%,94.8%,99%
NCCn1cc(-c2nc(-c3c[nH]c4ncccc34)cs2)c2ccccc21,62.6%,78.1%,86.7%,102%,68.2%,82.2%,50.2%,90.8%,84.4%,98.1%
CCOC(=O)N1CCN(CCCCOc2ccc(C(C)(C)CC)cc2)CC1,90.3%,84.4%,103%,106%,93.8%,104%,110%,103%,108%,88.2%
CC(C)(C)c1ccc(OP(=S)(N/N=C/c2ccccc2O)Oc2ccc(C(C)(C)C)cc2)cc1,61.6%,45.8%,82.8%,91.6%,65.1%,65.2%,63.5%,47.5%,94.5%,87.8%
Cn1cc(-c2csc(-c3cn(CCN)c4ccc(Br)cc34)n2)c2cccnc21,9.41% (active),59.5%,76.5%,76.5%,54.3%,91.6%,38.8%,72.5%,74.5%,86.4%
CN1CCN(c2ccc3nc(-c4[nH]ncc4Nc4ncnc5c4OCCCN5)[nH]c3c2)CC1,3.46% (active),-36.3% (active),0.0729% (active),-61.4% (active),-35.2% (active),-21.5% (active),-21.4% (active),-32.2% (active),-5.79% (active),-6.16% (active)
COc1cc(/C=C2\C(=O)N(CC(O)COc3cc(O)c4c(=O)cc(-c5ccccc5)oc4c3)c3ccccc32)cc(OC)c1O (stereo not given),45.9%,57.9%,77%,113%,78.7%,111%,51.3%,69.5%,85.1%,87.5%
COc1ccc2c(c1)c(-c1nc(-c3cn(C)c4ncccc34)cs1)cn2CCCN1CCCCC1,-39.1% (active),-8.74% (active),59.6%,85.3%,74.7%,89.8%,66.1%,-52.1% (active),73.7%,69.5%
Oc1cccc2ccc(N/N=C/c3cc(CN4CCCCC4)c(O)c4ncccc34)nc12,-12.7% (active),0.883% (active),8.27% (active),36.4%,8.09% (active),-30.5% (active),14.3%,7.62% (active),17.1%,8.58% (active)
COC(=O)[C@]12CC[C@@H](C)[C@H](C)[C@@H]1C1=CC[C@@H]3[C@@]4(C)C=C(O)C(=O)C(C)=C4CC[C@@]3(C)[C@]1(C)CC2,20.4%,1.56% (active),37.9%,64.5%,37.8%,61.7%,53.6%,28.5%,33.2%,38.8%
